{"source": "PubChem BioAssay (NCI)", "note": "The panel holds about 83,000 compounds, 20% with a hit somewhere; the sample as a whole holds those more often.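 Single-dose data. Exposure time 48 hours. Values below 10 considered active.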 The source made the active and inactive calls."}
{"test_system": "HL-60(TB) leukemia", "assay": "NCI-60 one-dose screen, 48 h (100 = growth as untreated, 0 = no growth, -100 = all killed)", "conditions": "10 µM unless noted"}
{"smiles": "COC(=O)c1ccc(C(=Nc2ccc(N(C)C(=O)CN3CCN(C)CC3)cc2)c2c(O)[nH]c3ccc(C(=O)OC)cc23)cc1", "growth": "14.4% (inactive)"}
{"smiles": "CCOC(=O)Cn1nnc(-c2ccc(OCc3ccccc3F)cc2)n1", "growth": "102% (inactive)"}
{"smiles": "O=C(N/N=C/c1ccc(OC(F)F)c(OC2CCCC2)c1)c1cnn2c1NC(c1ccccc1)C2", "note": "(stereo not given)", "growth": "100% (inactive)"}
{"smiles": "COc1ccc2c(CCCC(c3ccccc3)c3ccccc3)c3[n+](cc2c1OC)CCc1cc2c(cc1-3)OCO2", "growth": "-30.9% (active)"}
{"smiles": "C=CN(C(=O)N1CCN(c2cc3c(cc2F)c(=O)c(C(=O)O)cn3C2CC2)CC1)c1nc(-c2ccc(Cl)cc2)cs1", "growth": "10.7% (inactive)"}
{"smiles": "COc1ccc2c(c1)CCNC21C(=O)Nc2c(Br)cc(Br)cc21", "note": "(stereo not given)", "growth": "117% (inactive)"}
{"smiles": "C=C(C)[C@@H]1CC[C@]2(C)[C@H](C=CC3=C4C[C@@](C)(CO)CC[C@]4(C)CC[C@]32C)[C@@]1(C)CCCN", "growth": "-58% (active)"}
{"smiles": "O=C(/C(=C(\\C(=O)c1ccccc1)c1ccccc1)c1ccccc1)c1ccccc1", "growth": "-1.48% (active)"}
{"smiles": "CCC(C)CC(N)O", "note": "(stereo not given)", "growth": "120% (inactive)"}
{"smiles": "COc1ccc2[nH]cc(/C=C3/C(=O)Nc4ccc(F)cc43)c2c1", "growth": "96.6% (inactive)"}
{"smiles": "CCOC(=O)CSc1nc(-c2cc(OC)ccc2OC)cc(-c2ccc(OC)cc2)c1C#N", "growth": "98.5% (inactive)"}
{"smiles": "OC(COc1ccccc1Cl)CN1CCN(c2cccc(Cl)c2)CC1", "note": "(stereo not given)", "growth": "112% (inactive)"}
{"smiles": "C1=C\\COCc2cc(ccc2OCCN2CCCC2)Nc2nccc(n2)-c2cccc(c2)COC/1", "growth": "-34.6% (active)"}
{"smiles": "CCCCCCCCCCCCCCCC[N+]1(CC)CCCC1", "growth": "-69.9% (active)"}
{"smiles": "CN(C)C1CN(C(=O)c2cc(-c3ccc4ncnc(N5CCc6cc(F)c(Cl)cc65)c4c3)cnc2N)C1", "growth": "-1.16% (active)"}
{"smiles": "Cc1ccc(/C=C2\\CNC/C(=C\\c3ccc(C)cc3)C2=O)cc1", "growth": "-29.1% (active)"}
{"smiles": "N#Cc1ccccc1-c1ccc(Cn2c(-c3cscn3)nc3c(Cl)cccc32)cc1", "growth": "85.8% (inactive)"}
{"smiles": "C#CCNC(=O)[C@H](Cc1ccccc1)NC(=O)[C@]12CC[C@@H](C(=C)C)[C@@H]1[C@H]1CC[C@@H]3[C@@]4(C)Cc5c([nH]c6ccccc56)C(C)(C)[C@@H]4CC[C@@]3(C)[C@]1(C)CC2", "growth": "93.1% (inactive)"}
{"smiles": "CCOC(=O)n1ccn(C)c1=S", "growth": "101% (inactive)"}
{"smiles": "COc1ccc(/C(=C\\c2ccc3c(c2)OCO3)C(=O)Nc2nc3ccc(F)cc3s2)cc1OC", "growth": "93% (inactive)"}
{"smiles": "CC/C=C\\C[C@H]1CC=C2C(=O)C=C[C@@H]2CC=CCCCC(=O)O[C@@H](CCCCC)CC=C2C(=O)C=C[C@@H]2CC=CCCCC(=O)O[C@@H](CCCCC)CC=C2C(=O)C=C[C@@H]2CC=CCCCC(=O)O[C@@H](CCCCC)CC=C2C(=O)C=C[C@@H]2CC=CCCCC(=O)O1", "growth": "-15.3% [7.9 µM] (active)"}
{"smiles": "COc1ccc(Nc2cc(C)nc(N3CCN(c4ccnc5cc(Cl)ccc45)CC3)n2)cc1", "growth": "2.43% (active)"}
{"smiles": "COc1ccc(-c2nc(SC)nc(N3CCOCC3)c2C#N)cc1", "growth": "94% (inactive)"}
{"smiles": "CN1CCN(CCCOc2ccc3ncnc(Nc4ccc(Oc5cccc(F)c5)c(Cl)c4)c3c2)CC1", "growth": "-47.3% (active)"}
{"smiles": "CCOC(=O)C1=CCC(n2cc(C)c(=O)[nH]c2=O)O1", "note": "(stereo not given)", "growth": "89.8% (inactive)"}
{"smiles": "COc1ccc(/C=C(/C(=O)N2CCN(Cc3ccccc3)CC2)c2cc(OC)c(OC)c(OC)c2)cc1O", "growth": "22.9% (inactive)"}
{"smiles": "COC(=O)c1c[nH]c2cc(OC(C)C)c(OC(C)C)cc2c1=O", "growth": "106% (inactive)"}
{"smiles": "CS(=O)(=O)c1ccc(C(=O)N/N=C/c2ccc3c(c2)OCO3)cc1", "growth": "57% (inactive)"}
{"smiles": "S=C(Sc1ccc(Cl)cc1)Sc1ccc(Cl)cc1", "growth": "-63.7% (active)"}
{"smiles": "O=C1CCC(N2C(=O)c3cccc(NCCCC4CCN(CCNC(=O)c5cc6c(o5)C(=O)c5ccccc5C6=O)CC4)c3C2=O)C(=O)N1", "note": "(stereo not given)", "growth": "6.69% (active)"}
{"smiles": "CCOC(=O)CC(C#N)(CC(=O)OCC)C(=O)OCC", "growth": "102% (inactive)"}
{"smiles": "COc1cc(/C=C2\\CCC/C(=C\\c3cc(CN4CCCC4)c(O)c(OC)c3)C2=O)cc(CN2CCCC2)c1O", "growth": "5.18% (active)"}
{"smiles": "CC1=C[S+](c2ccccc2)c2cccc3cc4ccccc4c1c23", "note": "(stereo not given)", "growth": "-50.3% (active)"}
{"smiles": "COc1cccc(-n2cc(-c3nc(Cl)c4ccccc4n3)nn2)c1", "growth": "97.3% (inactive)"}
{"smiles": "N#Cc1c(-c2ccc(C(F)(F)F)cc2)c(F)c(NCCC2CCC(O)C2)n2c1nc1ccccc12", "note": "(stereo not given)", "growth": "25.1% (inactive)"}
